This is a sample that favours compounds with a hit; in the whole collection about 2.7% have one here.
GLP1R inv ag: GLP-1 receptor (human) inverse agonism | HEK293 GLP-1R CRE-luciferase, luminescence, 24 h; GLP-1R form is constitutively active | hit rate 1.6% among 410,000 | AID 624417 | Potency, µM (series often up to 38.3 µM), most hits filed as inhibitors | P43220; note: nearly all actives have a fitted effect of over 55% in size
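Luminescence readout: a drop in cAMP-driven luciferase signal flags inverse agonism at a constitutively active GLP-1R stably expressed in HEK293. Compound exposure lasted 24 hr at 37 deg C, 5% CO2.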
rTrxR1 inhibitor: rat TrxR1 inhibition. O89049. recombinant rTrxR1, NADPH fluorescence consumption, selenite substrate. Potency, µM (highest dose often 114 µM), usual class: inhibitors. hit rate 1% among 390,000. AID 588453; note: nearly all actives have a fitted effect of over 65% in size
Target sequence (O89049 whole entry, looked up): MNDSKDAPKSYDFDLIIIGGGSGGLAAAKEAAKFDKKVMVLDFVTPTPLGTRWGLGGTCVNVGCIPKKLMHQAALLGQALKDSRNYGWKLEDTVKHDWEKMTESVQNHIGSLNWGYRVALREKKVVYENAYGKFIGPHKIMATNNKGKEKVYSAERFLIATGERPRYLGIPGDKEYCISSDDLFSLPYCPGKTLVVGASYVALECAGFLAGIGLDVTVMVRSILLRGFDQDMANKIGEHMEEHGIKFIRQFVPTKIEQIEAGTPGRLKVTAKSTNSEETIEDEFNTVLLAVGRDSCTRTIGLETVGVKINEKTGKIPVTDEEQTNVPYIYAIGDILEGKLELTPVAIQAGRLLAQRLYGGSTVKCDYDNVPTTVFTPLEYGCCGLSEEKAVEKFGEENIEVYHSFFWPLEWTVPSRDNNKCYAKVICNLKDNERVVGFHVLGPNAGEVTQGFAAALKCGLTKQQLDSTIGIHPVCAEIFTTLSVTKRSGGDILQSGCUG
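Rat TrxR1 (90 nM in the dispensed reagent) was pre-reduced with 400 uM NADPH for 5 min at room temperature, then incubated with compound for 15 min. After 400 uM selenite was added, NADPH fluorescence (Ex 340/Em 450 nm) was followed for 8 min.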
mIDH1 inhibitor: inhibitors of human mutant IDH1 R132H. O75874. IDH1-R132H enzyme, NADPH consumption, diaphorase/resazurin fluorescence. AID 602179. hit rate 0.093% among 390,000. Potency, µM (doses to about 76.6 µM), hits mostly inhibitors; note: nearly all actives have a fitted effect of over 65% in size
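IDH1-R132H (0.5 ug/mL) preincubated 30 min with compound, then NADPH (0.016 mM) and alpha-KG (2 mM) added; 80 min at RT, pH 7.5. Remaining NADPH coupled via diaphorase/resazurin to fluorescence (540/590 nm); concentration-response curves normalized to no-enzyme control.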
HEK293 tox: cytotoxic in the GLP-1 receptor inverse agonist counter-screen; Potency, µM (doses to about 38.3 µM), hits mostly inhibitors; hit rate 0.13% among 410,000; HEK293 cAMP-luciferase reporter cells, luminescence, 24 h;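 note: loss of luciferase light is scored as toxicity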
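MLSMR compounds, 24 hr on cells at 37 deg C/5% CO2; luminescence after luciferase reagent (12 min RT). Inhibition counted as the undesired cytotoxic outcome.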
GLP1R ag: agonists of human GLP-1 receptor | Potency, µM (doses to about 45.6 µM), most hits filed as activators | P43220 | hit rate 0.007% among 380,000 | HEK293 GLP-1R CRE-luciferase, luminescence, 4-6 h; cells express a hypersensitive GLP-1R form
TrxR1 substrate: rat thioredoxin reductase 1 substrate activity | O89049 | purified TrxR1 substrate turnover, NADPH consumption readout | Potency, µM (top dose mostly 114 µM) | hit rate 0.01% among 390,000 | AID 588456; note: nearly all actives have a fitted effect of over 50% in size
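Rat TrxR1, dispensed at 90 nM, was prereduced with 400 uM NADPH (final) for 5 min at ~22 deg C, then incubated with compound 15 min before 400 uM selenite. A first-read NADPH fluorescence drop versus no-compound background flagged substrates.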
Of the large screens only hits and unclear results are named; the others gave an inactive call. Calls come from the whole dose curve; as a rule, active = well fitted curve in the direction sought with a large enough effect; inconclusive = small, poorly fitted or top-dose-only effect, or another doubt; inactive = no such curve, though single readings can be large; an effect the other way counts as inactive or inconclusive.

CN(C(=O)CSc1nc2ccc(NC(=O)CCc3ccccc3)cc2s1)c1ccccc1	GLP1R inv ag 8.91µM, HEK293 tox inconclusive (no result: GLP1R ag)
Cc1ccc(-c2c3c([nH]c(=S)c2C#N)CCCC3)o1	rTrxR1 inhibitor 45µM
COc1ccc(/C=C/C(=O)NCCc2ccc(S(N)(=O)=O)cc2)cc1	none
N#C/C(=C\c1ccc([N+](=O)[O-])o1)C(=O)Nc1ccc(F)cc1	rTrxR1 inhibitor 3.2µM
Cc1cc(Br)c2c(c1)C(O)(N1CCCCC1C)C(=O)N2 (configuration not stated)	GLP1R inv ag 11µM
O=C(C1CCC1)N1CCc2cc(S(=O)(=O)NCc3ccc(F)cc3)ccc21	none
C/C(=N\NC(N)=S)c1ccc2c(c1)OCCO2	GLP1R inv ag inconclusive
Cc1ccc(C)c(CN2CCC(CNC(=O)C(CC(C)C)N3Cc4ccccc4C3=O)CC2)c1 (configuration not stated)	GLP1R inv ag inconclusive (no result: GLP1R ag)
CCCN1CNc2c(c(=O)[nH]c(=S)n2CCc2ccc(OCC)c(OCC)c2)C1	none (no result: GLP1R inv ag, mIDH1 inhibitor, HEK293 tox, GLP1R ag)
Cn1nc(-c2ccccc2)cc1NC(=O)c1ccccc1	GLP1R inv ag inconclusive
Cc1ccccc1-c1ocnc1C(=O)Nc1ccccc1NC(=O)c1ccccn1	GLP1R inv ag 4µM, HEK293 tox inconclusive
O=C(NCc1ccc(F)cc1)c1c(O)nc2ccccn2c1=O	none
Cc1nn(C)c2ncc(C(=O)c3ccccc3O)cc12	none
COc1ccc(-c2nnc(SCC(=O)c3ccc([N+](=O)[O-])cc3)o2)cc1OC	none
CCNC(=O)COC(=O)c1cc(-c2ccco2)nc2ccccc12	rTrxR1 inhibitor 11µM
CCC(c1nnnn1C(C)(C)CC)N(CCCN1CCOCC1)Cc1cc2cccc(C)c2[nH]c1=O (configuration not stated)	rTrxR1 inhibitor 35.5µM
CN(C)CC1CC/C(=C\c2ccc(O)cc2)C1=O (configuration not stated)	GLP1R inv ag inconclusive, rTrxR1 inhibitor 0.71µM, HEK293 tox inconclusive
CN1CCCC(C)(C(=O)Nc2cccc(Oc3ccccc3)c2)C1 (configuration not stated)	GLP1R inv ag 12.6µM (no result: rTrxR1 inhibitor, mIDH1 inhibitor, TrxR1 substrate)
S=C(Nc1cccc(Cl)c1)Nc1cccc2cnccc12	rTrxR1 inhibitor 44.7µM
CCCCN(C(=O)c1cccc2c(=O)c(C)c(-c3ccccc3)oc12)c1ccccc1	GLP1R inv ag 10µM, mIDH1 inhibitor inconclusive
COCCN(CC(=O)NC1CCCCC1)C(=O)/C=C/C(=O)c1ccc(OC)cc1O	GLP1R inv ag inconclusive, rTrxR1 inhibitor 2µM
CCOc1cc(/C=C2\C(=O)ON=C2c2ccccc2)cc(Br)c1O	GLP1R inv ag inconclusive, rTrxR1 inhibitor 14µM, HEK293 tox inconclusive
Cc1c(C)n(CCCN(C)C)c2ncnc(Nc3ccccc3)c12	GLP1R inv ag inconclusive
CCC(=O)N1c2nc(C(C)C)nn2C2(CCCCC2)[C@@H]2CCCC[C@@H]21	none (no result: GLP1R ag)
O=C(Nc1ccc(-c2cn3cccnc3n2)cc1)c1cc(Br)ccc1Cl	none
O=C(COC(=O)c1ccc(Cl)c([N+](=O)[O-])c1)NC1CCCC1	none
O=[N+]([O-])c1ccccc1S(=O)(=O)N1CCN(c2nc(-c3ccccc3)nc3ccccc23)CC1	none (no result: GLP1R inv ag, mIDH1 inhibitor, HEK293 tox, GLP1R ag)
CCOC(=O)C1=C(C)N(c2ccc(OC)cc2)C(=O)/C1=C\c1cccs1	none
O=C(O)c1cc(N2C(=O)C=CC2=O)cc(N2C(=O)C=CC2=O)c1	rTrxR1 inhibitor 0.224µM
Cc1sc2nc(C3CC3)nc(N3CCN(C(=O)c4ccc(Cl)cc4)CC3)c2c1C	GLP1R inv ag 8.91µM
O=[N+]([O-])c1cc(C(F)(F)F)ccc1Sc1ccc2ccccc2n1	GLP1R inv ag 10µM
COc1cc(-c2nc(S(=O)(=O)c3ccc(C)cc3)c(N(C)C)o2)cc(OC)c1OC	none
O=C(Nc1ccc(N2CCOCC2)cc1)c1ccc2nc(-c3ccco3)c(-c3ccco3)nc2c1	none
CC[n+]1c(-c2ccccc2)csc1Nc1c(C)n(C)n(-c2ccccc2)c1=O	GLP1R inv ag inconclusive
CC1=C(C(=O)OC(C)C)C(c2cccc([N+](=O)[O-])c2)C(C(=O)OC2CN(C(c3ccccc3)c3ccccc3)C2)=C(N)N1 (configuration not stated)	none (no result: GLP1R inv ag, rTrxR1 inhibitor, mIDH1 inhibitor, HEK293 tox, TrxR1 substrate)
CCOC(=O)C1=C(CNCc2ccc(Cl)cc2)NC(=O)NC1c1ccccc1 (configuration not stated)	GLP1R inv ag inconclusive
CCOc1ccc(CCNC(=O)COC(=O)/C=C/c2ccco2)cc1OCC	rTrxR1 inhibitor inconclusive
CC[C@@H]1[C@H]2CCCC(=O)N3CC[C@@H](C[C@@H]1OC(=O)Nc1ccc4c(c1)OCO4)[C@@H]23	none (no result: GLP1R inv ag, mIDH1 inhibitor, HEK293 tox, GLP1R ag)
Cc1ccc(-c2nnc(SCC(=O)c3ccc(Cl)cc3)n2-c2ccccc2)cc1	none (no result: GLP1R ag)
COc1cccc(C(=O)NCCSc2ccc(F)cc2)c1	none
CC(Oc1cccc(Cl)c1)C(=O)Nc1nc(-c2ccccn2)cs1 (configuration not stated)	GLP1R inv ag 5.01µM, HEK293 tox inconclusive
Cc1nn(-c2ccc(Cl)cc2)c2[nH]c(=O)c(CNCc3ccc4c(c3)OCO4)cc12	GLP1R inv ag inconclusive, rTrxR1 inhibitor 22µM
CCN(CC)CCN(C(=O)c1ccc2c(c1)OCCO2)c1nc2cc(C)cc(C)c2s1	GLP1R inv ag 11µM
CCN(CC)CCN(C(=O)CCS(=O)(=O)c1ccccc1)c1nc2cc(OC)c(OC)cc2s1	rTrxR1 inhibitor 11µM
Cc1ccc(C2C(C=Nc3c(C)n(C)n(-c4ccccc4)c3=O)=C(c3ccccc3)Oc3ccccc32)cc1 (configuration not stated)	GLP1R inv ag 4µM
CN(C)CCN(C(=O)CCS(=O)(=O)c1ccccc1)c1nc2c(F)cccc2s1	rTrxR1 inhibitor 25µM
CC12CCC=CC1C(c1ccc3ccccc3c1)N(Cc1ccccc1)C2=O (configuration not stated)	rTrxR1 inhibitor inconclusive (no result: GLP1R inv ag, mIDH1 inhibitor, HEK293 tox, GLP1R ag)
Cn1cc(CN2CCCC(C(=O)Nc3cccc(-c4cc5ccccc5[nH]4)c3)C2)cn1 (configuration not stated)	GLP1R inv ag inconclusive, HEK293 tox inconclusive
Cc1cccc(N2C(=O)CC(Sc3nnc(C)s3)C2=O)c1 (configuration not stated)	rTrxR1 inhibitor 20µM
C/C(CCc1oc2ccc(Br)cc2c1-c1ccc(C)o1)=N/O	GLP1R inv ag 10µM, rTrxR1 inhibitor 17.8µM
Cc1ccc(-n2ncc(C(=O)Nc3cc(Cl)ccc3Cl)c2C2CCNCC2)cc1	GLP1R inv ag 7.08µM
COc1ccc(N2CCN(C(CNC(=O)C(=O)NCCC3=CCCCC3)c3ccco3)CC2)cc1 (configuration not stated)	GLP1R inv ag 10µM, HEK293 tox inconclusive
COc1ccc2ccccc2c1CNC(C)c1ccccc1 (configuration not stated)	GLP1R inv ag inconclusive, HEK293 tox inconclusive
Cc1ccc(-c2cc(C(=O)Nc3ccccc3C)c3ccccc3n2)o1	GLP1R inv ag inconclusive, rTrxR1 inhibitor inconclusive

Screens from PubChem BioAssay.
